From PubChem BioAssay AID504607 (Sanford-Burnham Center for Chemical Genomics, 2011) come the findings set out here.

SMILES strings stand for the structures. Out of some 6,200 compounds screened, about 4,800 (77%) were called active. So high a share suggests a set chosen from earlier hits. Not all results are given here. Values without a mark were called inactive.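 The calls were made as follows: active = mean inhibition at 8 µM reaching about 37%, which flags the compound as non-specific (limit read from the data); inactive = the rest.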

The test is described as follows: luminescence decrease from intact luciferase reporter – cell-based, single concentration, SaOS-2, counter-screen for Mdm2/MdmX interaction inhibitor project, confirmation (AID 504607).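 Also: p53-null SaOS-2 cells with luciferase driven by a doxycycline-inducible promoter; compound on cells about two nights before reading with doxycycline added after day one.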 To be noted: SaOS-2 full-length luciferase counterscreen, at 8 µM, active compounds read high. In general terms: A reporter such as luciferase makes a cellular process visible.
For orientation: inhibition means the change of the read-out against control, counted positive when it falls. Consider `CNC(=O)O/N=C(\N)Cc1csc2ccccc12`, for which the inhibition is 81.2% (active).

In the case of `COC(=O)C1=C(c2ccc(F)cc2OCc2ccccc2)C[C@@H]2CC[C@H]1N2C(=O)NCc1ccc2[nH]ccc2c1`, the inhibition is 94.7% (active). Consider `O=C1C2(Cl)C3(Cl)C4(Cl)C(Cl)(Cl)C5(Cl)C3(Cl)C1(Cl)C5(Cl)C24Cl` (centres undefined), for which the inhibition was 46.6% (active).

For the compound `O=C1NC(=O)N(CCc2ccc(F)cc2)C(=O)/C1=C/C=C/c1ccccc1`, the inhibition is 83.8% (active).

For the compound `Cc1cc2ccccn2c1C(C[N+](=O)[O-])c1c(F)cccc1Cl` (centres undefined), the inhibition was 29.6%. The result for `CCCCCCCCCCCCn1ccc(=N)cc1` reads 52.1% (active); that for `CNC(=O)O/N=C(\N)Cc1csc2ccc(Cl)cc12`, 126% (active). On to `CCOc1ccc(-c2cc(C)[n+](CCN(CC)CC)c(-c3ccc(OCC)cc3)c2)cc1`, for which the inhibition is 22.3%. For the compound `O=Cc1cn(Cc2ccc(F)cc2Cl)c2ccccc12`, the inhibition is 35.1%.
